The source of these data is PubChem BioAssay AID2729 (National Center for Advancing Translational Sciences (NCATS), 2010).

The list shows a part of the results. Records with an inconclusive call do not appear. Unmarked numbers belong to inactive results. The call rests on the fitted dose curve; in most records, active means well fitted inhibition curve with a large enough effect; inconclusive means small, poorly fitted or top-dose-only effect, or effect the other way; inactive means flat fitted curve, though single readings scatter.

The test is described as follows: High Content Assay for Compounds that inhibit the Assembly of the Perinucleolar Compartment: WI-38 Cytotoxicity. The following applies: WI-38 normal lung fibroblasts, ATPLite luminescence ATP viability, 24 h; series mostly up to 46.1 µM; activity change, negative = cytotoxicity: at the top concentration. From the text: High Content Assay for Compounds that inhibit the Assembly of the Perinucleolar Compartment
NIH Chemical Genomics Center [NCGC]
NIH Molecular Libraries Probe Centers Network [MLPCN]
Assay Submitter (PI): Sui Huang, Northwestern University, Feinberg School of Medicine, Cell and Molecular Biology, Chicago, Illinois.
The perinucleolar compartment (PNC) is a non-membrane-bound nuclear subdomain that is associated with but structurally distinct from the nucleolus. The PNC is a heritable trait, in which the number of PNCs per cell in daughter cells often mimics that of their mother cells. The PNC is heterogeneous in shape, is stable through interphase, disassembles during mitosis, and reassembles in early G1. The PNC is concentrated with newly synthesized RNA polymerase III (pol III) RNAs (MRP RNA, RNAse P H1 RNA, hY RNAs[hY1, 2, 5], Alu RNA, and SRP [7SL] RNA) and RNA binding proteins (nucleolin, PTB, CUG-BP, KSRP, Raver1, Raver2, and Rod).
Extensive in vitro studies have shown that the PNC is unique to tumor cells and preferentially forms in tumor cells derived from solid tissues. Examination of cancer cell lines from various origins and malignant capacities has shown that PNC prevalence correlates with the malignancy of tumors and has the potential to be developed as a pan-cancer prognostic marker.
Although the PNC is associated with a DNA locus and a handful of components have been identified, much remains to be investigated regarding the structure and function of the PNC and its mechanistic link to cancer. We have previously shown that PNC prevalence reduction is a valid strategy to identify compounds that can be used to study the structure and function of the PNC. It is necessary, however, to create a screening platform that is able to test a large number of compounds in an automated fashion. Here we report the development and robustness of an automated whole-cell phenotypic image-based screening assay that is capable of identifying such compounds.
We conducted a followup assay to measure the effect of the lead candidates on cell health in a non-metastatic line, WI-38, by measuring ATP levels (ATPLite).
1. Cells at a density of 75-90% confluency in T175 flasks were harvested using 7 ml TrypLE Express cell dissociation reagent. After dissociation (5 minutes room temperature incubation) 10 ml of complete media was added to the TrypLE/cell suspension. The liquid was transferred to a 50 ml Conical tube and cells were pelleted at 1000 RPM for 5 min. Supernatant was removed and cells were resuspended to a final density of 150-200 cells/ul in complete media.
2. Cells were plated in 5 ul volume (2000 cells/well) into 1536 well White solid bottom plates and allowed to recover and adhere at 37 C in a humidified 5% CO2 incubator for 4 hours.
3. After 4 hour incubation, compound libraries (23 nl of 12.5 uM in columns 5-48) were transferred to the plates in duplicate using a 1536 well pintool. Camptothecin positive control (59 uM final) was added to column 2 and 1:3 dilutions of camptothecin was added to column 3. DMSO negative controls were present in columns 1 and 4.
4. After a 24 hour incubation in the 37 C incubator, all wells were treated with 3 ul of ATPLite reagent using a multidrop combi dispenser (ThermoFisher). Bubbles that formed during dispensing were removed by spinning the plates for 1 minutre at 1500 RPM on a table top centrifuge.
5. Luminescencent signal was detected on a Viewlux CCD based imager (PerkinElmer) with a clear filter and a 30 second integration time.
The WI-38 normal human fetal lung fibroblast cell line was provided by Sui Huang of Northwestern University. The media and cell culture reagents were purchased from Invitrogen (Carlsbad, CA), ATPLite came from PerkinElmer.
Background: Cellular ATP, detected with luciferase, serves as a proxy for viable cell number.
Take `CC1(c2cccc([N+](=O)[O-])c2)CC(C)(C)N(C(=O)c2ccccc2)c2ccccc21` (stereo unspecified): the “activity change, negative = cytotoxicity” value was 7.08%.

`Cn1c2ccccc2c(=O)c2c(=O)n(Cc3ccco3)c(COc3ccccc3)nc21`: the “activity change, negative = cytotoxicity” value was -2.37%.

Consider `CCOC(=O)c1c(-c2cccc(C)c2)csc1NC(=O)c1c(-c2ccccc2)noc1C`, for which the “activity change, negative = cytotoxicity” value was -12.3%.

`COC(=O)c1ccc(CSc2ccccc2C)o1`: the “activity change, negative = cytotoxicity” value was 16.6%.

`N=c1c2c(-c3ccccc3)c(-c3ccccc3)n(Cc3ccccc3)c2ncn1CCCO`: the “activity change, negative = cytotoxicity” value was -13.3%.

In the case of `COC(=O)C1=C(C)N(c2ccc(Br)cc2)C(=O)/C1=C\c1ccco1`, the “activity change, negative = cytotoxicity” value is -2.42%.
